Screening results as filed in PubChem BioAssay.
This is a sample that favours compounds with a hit; in the whole collection about 32% have one here.
CYP2C9 inhib = human CYP2C9 inhibition. P11712. CYP2C9 Supersomes, luciferin-H conversion, luminescence. inhibition, % at 5 µM. actives 20% (n = 96,000);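 active = blocking of liver enzyme CYP2C9 beyond about 50% at 5 µM, limit read from the data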
PostGolgi yeast = growth inhibition of a yeast mutant, post-Golgi transport screen; actives 0.9% (n = 98,000); post-Golgi transport phenotypic cell assay; inhibition, % at 10 µM; AID 739;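 also: yeast cells grown in 1536-well plates; yeast grown about 18 h at 30C before absorbance read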
CYP2C19 activ = increases human CYP2C19 enzyme activity; 96,000 tested, under 10 active; recombinant CYP2C19, luciferin-H EGE luminescence; stronger effect = higher value; 0 = fully inhibited enzyme, 1 = untreated enzyme; activation factor at 5 µM; AID 1025; P33261;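 active = activation factor of at least 2 at 5 µM in the primary screen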;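 also: 0 = wells with 2.5 mM tranylcypromine and 1 = vehicle-only wells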
Target sequence (P33261 whole entry, looked up): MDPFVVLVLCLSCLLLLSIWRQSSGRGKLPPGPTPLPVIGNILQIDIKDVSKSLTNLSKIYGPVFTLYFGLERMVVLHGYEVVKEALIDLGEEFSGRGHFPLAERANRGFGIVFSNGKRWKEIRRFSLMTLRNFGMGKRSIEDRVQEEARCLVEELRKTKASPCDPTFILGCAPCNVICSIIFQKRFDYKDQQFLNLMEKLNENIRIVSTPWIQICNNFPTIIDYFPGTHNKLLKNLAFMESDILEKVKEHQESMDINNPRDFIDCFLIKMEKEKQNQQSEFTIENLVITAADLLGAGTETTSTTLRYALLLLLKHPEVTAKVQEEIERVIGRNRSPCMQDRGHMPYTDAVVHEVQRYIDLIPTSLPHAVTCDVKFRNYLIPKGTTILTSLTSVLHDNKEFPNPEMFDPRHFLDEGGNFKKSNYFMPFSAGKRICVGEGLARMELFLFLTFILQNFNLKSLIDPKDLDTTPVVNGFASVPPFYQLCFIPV
CYP2C19 inh = human CYP2C19 inhibition; CYP2C19 Supersomes, luciferin-H EGE luminescence, 30 min; inhibition, % at 5 µM; actives 21% (n = 96,000);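 active = CYP2C19 inhibition above a set limit at 5 µM in the primary screen, cut at about 50% in these data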;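 also: plate controls were negative control wells for no effect and 2.5 mM tranylcypromine positive control for full effect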
PostGolgi ctrl = inhibits growth of the yeast control strain | efflux-deficient yeast background strain, growth absorbance A615, 16 h | inhibition, % at 10 µM | actives 5% (n = 98,000) | AID 738
CYP2C9 act = CYP2C9 (human) activation; P11712; recombinant CYP2C9, luciferin-H conversion, luminescence; stronger effect = higher value; factor 1 = untreated enzyme, 0 = blocked; activation factor at 5 µM; actives 1.4% (n = 96,000); AID 1024;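 active = activation factor of 2 or more for CYP2C9 at a 5 µM dose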;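 also: 0 = sulfaphenazole-blocked wells and 1 = vehicle-only wells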
* hit, by the source's call. Rule as the data show it, unless noted: active = inhibition above about 30%; inactive = the rest.

Results for CCN(CC)S(=O)(=O)c1ccc2c(c1)nc(SCc1nc3ccsc3c(=O)[nH]1)n2CC ?
CYP2C9 inhib: 69.1*; PostGolgi yeast: 3.7; CYP2C19 activ: 0.8; CYP2C19 inh: 22.5; PostGolgi ctrl: 15.8; CYP2C9 act: 0.3

How did CC1=Nn2c(nc(-c3ccccc3)c2-c2ccccc2)N(CC(N)=O)C(=O)C1 do in these assays?
CYP2C9 inhib: -12.4; PostGolgi yeast: -14.4; CYP2C19 activ: 1.1; CYP2C19 inh: -14.1; PostGolgi ctrl: 2.0; CYP2C9 act: 1.1

What do the screens show for `Cc1ccc(-c2csc(=S)n2CC(=O)OCC(=O)NCc2ccco2)cc1`?
CYP2C9 inhib: 55.6*; PostGolgi yeast: 16.9; CYP2C19 activ: 0.7; CYP2C19 inh: 27.9; PostGolgi ctrl: 10.9; CYP2C9 act: 0.4

What do the screens show for `COc1ccc(N=C2SC(C(N)=O)CC(=O)N2CCc2ccc(OC)c(OC)c2)cc1` (stereo not drawn)?
CYP2C9 inhib: 22.1; PostGolgi yeast: 16.2; CYP2C19 activ: 0.4; CYP2C19 inh: 63.9*; PostGolgi ctrl: 0.7; CYP2C9 act: 0.8

How did COc1ccc(C)cc1S(=O)(=O)N(CC(=O)O)c1ccccc1 do in these assays?
CYP2C9 inhib: 49.5; PostGolgi yeast: -2.8; CYP2C19 activ: 1; CYP2C19 inh: -3.9; PostGolgi ctrl: 2.2; CYP2C9 act: 0.5

How did COc1cc(S(=O)(=O)N2CCC(C(N)=O)CC2)c(C)cc1C do in these assays?
CYP2C9 inhib: -199.5; PostGolgi yeast: -4.3; CYP2C19 activ: 0.3; CYP2C19 inh: 68.9*; PostGolgi ctrl: -2.9; CYP2C9 act: 3*

How did COc1cccc(C2C(C#N)=C(N)Oc3cc(C)n(Cc4ccco4)c(=O)c32)c1 (stereo not drawn) do in these assays?
CYP2C9 inhib: 30.8; PostGolgi yeast: -7.5; CYP2C19 activ: 0.5; CYP2C19 inh: 48.0; PostGolgi ctrl: 19.8; CYP2C9 act: 0.7

Results for CCCCCN(C(=O)NC(=O)Nn1cnnc1)S(C)(=O)=O ?
CYP2C9 inhib: -8.5; PostGolgi yeast: -8.1; CYP2C19 activ: 1; CYP2C19 inh: -3.4; PostGolgi ctrl: 4.3; CYP2C9 act: 1.1

How did CN(Cc1ccccc1)Cc1nc2c(c(=O)n(C)c(=O)n2C)n1Cc1ccc(F)cc1 do in these assays?
CYP2C9 inhib: 72.4*; PostGolgi yeast: -10.7; CYP2C19 activ: 0.7; CYP2C19 inh: 26.3; PostGolgi ctrl: 27.3; CYP2C9 act: 0.3

Results for CCC(=O)N/C=C/n1cnc2cc(C(F)(F)F)ccc21 ?
CYP2C9 inhib: 38.4; PostGolgi yeast: 0.8; CYP2C19 activ: 0.2; CYP2C19 inh: 80.5*; PostGolgi ctrl: 7.9; CYP2C9 act: 0.6

Results for COc1ccc(CCNC(=O)CN(C2CCCCC2)S(C)(=O)=O)cc1OC ?
CYP2C9 inhib: -1.9; PostGolgi yeast: -5.2; CYP2C19 activ: 0.9; CYP2C19 inh: 11.4; PostGolgi ctrl: 6.3; CYP2C9 act: 1

What do the screens show for `Cc1cc(C)c(S(C)(=O)=O)c(Oc2ccc(C(C)(C)C)cc2)n1`?
CYP2C9 inhib: 85.6*; PostGolgi yeast: 15.2; CYP2C19 activ: 0.6; CYP2C19 inh: 35.3; PostGolgi ctrl: -0.3; CYP2C9 act: 0.1

What do the screens show for `CC1CCN(C(=O)COC(=O)[C@H](C)NS(=O)(=O)/C=C/c2ccccc2)CC1`?
CYP2C9 inhib: -63.8; PostGolgi yeast: 2.5; CYP2C19 activ: 0.6; CYP2C19 inh: 36.8; PostGolgi ctrl: 5.6; CYP2C9 act: 1.6

Results for Cc1ccc(S(=O)(=O)N2CCN(C(=O)c3ccccc3)C2C(C)C)cc1 (stereo not drawn) ?
CYP2C9 inhib: 0.4; PostGolgi yeast: 1.3; CYP2C19 activ: 0.6; CYP2C19 inh: 42.7; PostGolgi ctrl: 30.6*; CYP2C9 act: 1

What do the screens show for `Cc1ccc(-n2c(=O)c3sccc3n(CC(=O)NCc3ccco3)c2=O)cc1F`?
CYP2C9 inhib: 8.8; PostGolgi yeast: -7.0; CYP2C19 activ: 1.1; CYP2C19 inh: -5.2; PostGolgi ctrl: -1.0; CYP2C9 act: 0.9

What do the screens show for `CCOc1cc2[nH]c(=O)n(CC3CCC(C(=O)NCCCOC)CC3)c(=O)c2cc1OCC` (stereo not drawn)?
CYP2C9 inhib: 4.3; PostGolgi yeast: -6.8; CYP2C19 activ: 1; CYP2C19 inh: -2.7; PostGolgi ctrl: -1.6; CYP2C9 act: 1

How did CN(C)c1ccc(C(c2nnnn2C(C)(C)C)N2CCN(C(=O)c3ccco3)CC2)cc1 (stereo not drawn) do in these assays?
CYP2C9 inhib: -6.2; PostGolgi yeast: 2.8; CYP2C19 activ: 0.4; CYP2C19 inh: 61.0*; PostGolgi ctrl: -0.9; CYP2C9 act: 1.1
